According to PubChem BioAssay:
The source made the active and inactive calls.

The molecules below were run on XIP peptide (Xip251-270) binding (assay: small-molecule binders of XIP peptide, primary screen, biochemical, small-molecule microarray, fluorescence 635/667 nm, 0.1 µg/mL protein (AID 1182)). Conditions: fluorescent protein binding, 635 nm, higher = more signal, called active from +8 up or from −8 down.

| SMILES | composite z-score |
| --- | --- |
| CS(=O)(=O)CCOC(=O)C1=CC(CCCO)=CC(c2ccc(CN3CCCC3)cc2)N(Cc2sc3ccccc3c2Cl)C=C1C(=O)OCCS(C)(=O)=O (centres undefined) | 0.814 (inactive) |
| Cc1ccc(F)cc1S(=O)(=O)N[C@@H]1CCN(Cc2ccc(Br)cc2)C1 | -0.238 (inactive) |
| CO[C@H]1O[C@H](CO)[C@@H](OC(=O)Nc2ccccc2)[C@H](OC(=O)c2cc3ccccc3[nH]2)[C@H]1OC(=O)c1cc2ccccc2[nH]1 | 2.41 (inactive) |
| CCCCC(CC)C(O)C1C=CC2C(=O)N(C)C(=O)C2N1Nc1ccccc1 (centres undefined) | -0.12 (inactive) |
| CCC#CCN(Cc1ccccc1Br)[C@H](/C=C/C1CC1)[C@@H](O)Cc1ccccc1 | -0.243 (inactive) |
| O=C1N(Cc2ccccc2)c2ccccc2C[C@]12N=C(c1ccc(OCCCO)cc1)O[C@@H]2c1ccccc1 | -0.12 (inactive) |
| Cn1cccc1C(O)C1C=CC2C(=O)N(c3ccccc3)C(=O)C2N1Nc1ccccc1 (centres undefined) | 0.622 (inactive) |
| C=CCC(OC(C)=O)[C@@H]1[C@@H](N(Cc2ccc(-c3cccc(C(F)(F)F)c3)o2)C(=O)c2ccc(-c3ccccc3)cc2)c2cc(OCCCO)ccc2N1C(=O)Cc1ccc2ccccc2c1 (some centres undefined) | -0.186 (inactive) |
| CCOC(=O)C1=C[C@@H](c2ccccc2)N(S(=O)(=O)c2ccc(C)cc2)[C@H]1c1ccc(OC)cc1 | 0.138 (inactive) |

What follows are molecules tested on XIP peptide (Xip251-270) (assay: small-molecule binders of XIP peptide, primary screen, biochemical, small-molecule microarray, fluorescence 635/667 nm, 0.5 µg/mL protein (AID 1183)). Conditions: small-molecule microarray binding, fluorescence 635 nm; higher = more signal.

| SMILES | composite z-score |
| --- | --- |
| COC(=O)[C@@H]1N=C(c2ccc(OCCCO)cc2)O[C@@H]1c1ccccc1 | 0.759 |
| COCCOC(=O)N1C(=O)[C@@]2(c3ccccc31)[C@H](c1ccc(O)cc1)N1[C@H](c3ccccc3)[C@H](c3ccccc3)OC(=O)[C@H]1[C@@H]2C(=O)N1CCN(c2ncccn2)CC1 | 0.787 |
| CC(C)[Si]1(C(C)C)OCc2cc(-c3ccc(-c4ccc(Cl)c(Cl)c4)o3)nc(-c3ccccc3)c21 | 0.716 |
| [N-]=[N+]=Nc1ccccc1[C@H]1OC(c2ccc(OCCCO)cc2)=N[C@@]1(Cc1ccccc1)C(=O)NCCN1CCOCC1 | 0.83 |
| CC(C)[Si]1(C(C)C)OCc2cc(C3CC3)nc(-c3ccc(Oc4ccccc4)cc3)c21 | -0.603 |
| [N-]=[N+]=Nc1ccccc1[C@@H]1OC(c2ccc(OCCCO)cc2)=N[C@]1(Cc1ccccc1)C(=O)O | 0.721 |
| CO[C@H]1O[C@H](CO)[C@@H](OC(=O)Nc2ccc(Br)cc2)[C@@H]2OC(=O)[C@@H](Cc3ccccc3)C/C=C/C[C@H](Cc3ccccc3)C(=O)O[C@@H]12 | 0.693 |
| CS(=O)(=O)CCOC(=O)C1=CC(c2ccc(CO)cc2)=CC(C2CC2)N(Cc2sc3ccccc3c2Cl)C=C1C(=O)OCCS(C)(=O)=O (centres undefined) | 0.492 |
| COC(=O)[C@@]1(Cc2ccccc2)[C@H]2c3cc(C(=O)N(C)C)n(Cc4ccc(C)o4)c3C[C@H]2CN1C(=O)c1ccccc1 | -0.523 |
| CCCC[C@@H](O)C1=C(COC)C[C@H]2C(=O)N(Cc3ccccc3)C(=O)[C@H]2[C@H]1CO | 0.782 |
| NC(=O)[C@H]1[C@@H]2C(=O)O[C@@H](c3ccccc3)[C@@H](c3ccccc3)N2[C@@H](c2ccc(OCCO)cc2)[C@]12C(=O)Nc1ccc(C#CCCO)cc12 | 0.357 |
| CCCCC[C@H]1OC[C@@]23C=C(Br)[C@@H](CC12)[C@@]1(CO1)C3=O (some centres undefined) | -0.332 |
| C=C(C(=O)CC[C@H](OC(=O)c1ccccc1-c1ccccc1C(=O)O)c1cccc(OCCO)c1)C(C)C | 0.232 |
| C=CCNC(=O)[C@@H]1[C@H]2C(=O)O[C@H](c3ccccc3)[C@H](c3ccccc3)N2[C@H](c2ccc(OCCO)cc2)[C@@]12C(=O)N(C(=O)OCCOC)c1ccc(C#Cc3ccc(OC)cc3)cc12 | 0.589 |
| NCCCCCCNC(=O)[C@@H]1C[C@@H]2C(=O)N[C@@H](CCCCN)C(=O)N2[C@@H]1c1ccc(O)cc1 | 0.739 |
| COc1cc2c(cc1O)C=[N+](Cc1sc3ccccc3c1Cl)CC2 | 0.133 |
| CC(C)N1C(=O)c2ccccc2[C@@H](C(=O)NCCN2CCOCC2)[C@@H]1c1ccc(CO)cc1 | 0.0961 |
| COCCOC(=O)N1C(=O)[C@@]2(c3cc(C#CCCO)ccc31)[C@H](c1ccc(OCCO)cc1)N1[C@H](c3ccccc3)[C@H](c3ccccc3)OC(=O)[C@H]1[C@@H]2C(=O)Nc1nc2ccccc2s1 | 0.509 |

| SMILES | composite z-score |
| --- | --- |
| CCCCN1CC=CC23O[C@@H]4/C=C\CCCOC(=O)C4[C@H]2C(=O)N(CCO)[C@@H]3C1=O (some centres undefined) | 0.157 |
| Oc1ccc2cc[n+](Cc3cc4c(cc3Br)OCO4)cc2c1 | 0.135 |
| CCOC(=O)C[C@H]1[C@H](OC(=O)c2ccc(C(=O)c3ccccc3)cc2)[C@@H](NC(=O)CC(C)C)c2cc(OCCCO)ccc2N1C(=O)c1ccccc1 | 0.671 |
| C=CCOC(=O)[C@@H]1[C@H]2C(=O)O[C@H](c3ccccc3)[C@H](c3ccccc3)N2[C@H](c2ccc(OCCOC(=O)[C@@H]3C[C@@H]4C(=O)N[C@@H](CCCC[N+](C)(C)C)C(=O)N4[C@@H]3c3ccc(O)cc3)cc2)[C@@]12C(=O)Nc1ccc(I)cc12 | 0.808 |
| COc1ccc(CCNC(=O)[C@@]2(c3ccc([N+](=O)[O-])cc3)CC(=O)N(C3CCCCC3)[C@@H]2c2ccc(CO)cc2)cc1 | 0.662 |
| CN(C)C(=O)[C@]1(Cc2ccccc2CN=[N+]=[N-])N=C(c2ccc(OCCCO)cc2)O[C@@H]1c1ccccc1 | 0.738 |
| Cc1ccc(C(C)CC(O)C2C=CC3C(=O)N(c4ccccc4)C(=O)C3N2Nc2ccccc2)o1 (centres undefined) | 0.518 |
| O=C(c1ccccc1)N1C(=O)[C@]2(Cc3ccccc31)N=C(c1ccc(OCCCO)cc1)O[C@@H]2c1ccccc1 | 0.387 |
| CS(=O)(=O)CCOC(=O)C1=CC(CCCO)=CC(c2ccc(CN3CCCC3)cc2)N(Cc2sc3ccccc3c2Cl)C=C1C(=O)OCCS(C)(=O)=O (centres undefined) | 0.746 |
| Cc1ccc(F)cc1S(=O)(=O)N[C@@H]1CCN(Cc2ccc(Br)cc2)C1 | -0.192 |
| CO[C@H]1O[C@H](CO)[C@@H](OC(=O)Nc2ccccc2)[C@H](OC(=O)c2cc3ccccc3[nH]2)[C@H]1OC(=O)c1cc2ccccc2[nH]1 | 0.783 |
| CCCCC(CC)C(O)C1C=CC2C(=O)N(C)C(=O)C2N1Nc1ccccc1 (centres undefined) | 0.298 |
| CCC#CCN(Cc1ccccc1Br)[C@H](/C=C/C1CC1)[C@@H](O)Cc1ccccc1 | 0.0059 |
| O=C1N(Cc2ccccc2)c2ccccc2C[C@]12N=C(c1ccc(OCCCO)cc1)O[C@@H]2c1ccccc1 | 0.59 |
| Cn1cccc1C(O)C1C=CC2C(=O)N(c3ccccc3)C(=O)C2N1Nc1ccccc1 (centres undefined) | 0.801 |
| C=CCC(OC(C)=O)[C@@H]1[C@@H](N(Cc2ccc(-c3cccc(C(F)(F)F)c3)o2)C(=O)c2ccc(-c3ccccc3)cc2)c2cc(OCCCO)ccc2N1C(=O)Cc1ccc2ccccc2c1 (some centres undefined) | -0.738 |
| CCOC(=O)C1=C[C@@H](c2ccccc2)N(S(=O)(=O)c2ccc(C)cc2)[C@H]1c1ccc(OC)cc1 | 0.599 |
